Several values for one entry are separate records, joined by “and”; a condition that tells them apart may be missing. Equal entries are not always repeated. Activity calls are given as the source filed them. How the source made its calls: active means hit-call score of the fitted dose curve at least 0.9, where 1 is the maximum; inconclusive means response in the unintended direction; inactive means score below 0.9.

The source of these data is PubChem BioAssay (EPA / NIEHS).

The subject of this assay is Thyroperoxidase (TPO), gene 54314. The assay can be described thus: CCTE_Simmons_AUR_rTPO: CCTE's Amplex UltraRed Assay for Thyroperoxidase (TPO) Inhibition, Simmons Lab (AID 2283662).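 On AC50: potency for loss of signal meaning inhibition of peroxidase activity.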 The protocol: CCTE_Simmons_AUR_rTPO is a biochemical, single-readout assay that uses microsomes from rat thyroid gland in a tissue-based cell-free assay. Measurements were taken 0.5 hour after chemical dosing in a 384-well plate.CCTE_Simmons_AUR_rTPO is the assay component measured from the CCTE_Simmons_AUR_rTPO assay. It is designed to make measurements of thyroperoxidase (TPO) activity as detected with fluorescence intensity signals using the Amplex UltraRed technology as a form of enzyme activity reporter.Data from the assay component CCTE_Simmons_AUR_rTPO was analyzed at the endpoint, CCTE_Simmons_AUR_rTPO, in the positive analysis fitting direction relative to DMSO as the negative control and baseline of activity. Using a type of enzyme reporter, the Amplex UltraRed assay, loss-of-signal activity can be used to understand decreased peroxidase activity in the presence of excess […]. To generalize the intended target to other relatable targets, this assay endpoint is annotated to the oxidoreductase intended target family, where the subfamily is peroxidase.
As described previously (Paul et al., 2014), the AUR substrate was repurposed to detect peroxidase (ie, TPO) activity in the presence of excess H2O2 for the AUR-TPO assay. The reaction profile for the 384-well format AUR-TPO assay is scaled to an 80 ul assay volume containing 25 uM AUR, 300 uM H2O2, and 5 ug microsomal protein in 200 mM phosphate buffer. The assay concentration of thyroid microsomal protein was approximately […]. First, rat microsomes containing TPO and diluent 200mM potassium phosphate buffer were added to opaque, black 384-well plates (Greiner, BioExpress; Kaysville, Utah) using an automated liquid handler (BioTek MicroFlo; Winooski, Vermont) with a plastic 5 ul tubing cassette. Similarly, AUR was added next by automated liquid handling. Test compounds were administered using a HDRT as described earlier to achieve a 0.5% final DMSO concentration. Finally, H2O2 (300 uM, final concentration) was then added by the BioTek MicroFlo to initiate the reaction. Microplates were incubated at 37C in the dark for 30min. Plates were then shaken on a fluorescence plate reader (FLUOStar Optima, BMG LabTech; GmbH, Germany), and endpoint fluorescence (top read) was measured using 10 flashes per well at 544/590nm excitation/emission. Three biological replicates of technical singles were run for every chemical concentration tested. A titrated range of MMI served as a positive control for TPO inhibition on each plate of the AUR-TPO screening campaign. Test chemicals were administered as a titrated series of 8 concentrations from 5 nM up to 87.5 uM [final] for 30 minutes prior to single endpoint detection. Dimethylsulfoxide [DMSO] was used as the vehicle control. Methimazole [MMI] was used as the positive control and was administered as a titrated series of 8 concentrations from 1 nM up to 271 uM [final].
Usually AC50 stands for the midpoint of the concentration-response curve, whichever way the signal moves. Regarding `Cn1cnc([N+](=O)[O-])c1Sc1ncnc2nc[nH]c12`, the half-maximal activity concentration (AC50) is 30.4 µM (active).
Turning to `C[C@](N)(Cc1ccc(O)c(O)c1)C(=O)O`, the AC50 was 0.696 µM (active).
Regarding `O=C(CCCCCCCCc1cccnc1)N1CCC(C=C(c2ccccc2)c2ccccc2)CC1`, the AC50 is 27.6 µM (active).
On the same count and under the same terms, with `Nc1cccc(N)c1` the figure was 5.02 µM (active); with `Nc1nc2ncc(CNc3ccc(C(=O)N[C@@H](CCC(=O)O)C(=O)O)cc3)nc2c(=O)[nH]1`, 20.5 µM (active).
Still for that read-out and setting: next, `CN(C)c1ccc(N=NS(=O)(=O)O)cc1`: 21.7 µM (active).
On to `CCNc1ccccc1`, for which the outcome was inactive.
For the compound `O=C(OC[C@H]1O[C@@H](OC(=O)c2cc(O)c(O)c(OC(=O)c3cc(O)c(O)c(O)c3)c2)[C@H](OC(=O)c2cc(O)c(O)c(OC(=O)c3cc(O)c(O)c(O)c3)c2)[C@@H](OC(=O)c2cc(O)c(O)c(OC(=O)c3cc(O)c(O)c(O)c3)c2)[C@@H]1OC(=O)c1cc(O)c(O)c(OC(=O)c2cc(O)c(O)c(O)c2)c1)c1cc(O)c(O)c(OC(=O)c2cc(O)c(O)c(O)c2)c1`, the concentration at half-maximal activity (AC50) was 1.03 µM (active).
Take `CC[C@H](C)C(=O)O[C@H]1C[C@@H](C)C=C2C=C[C@H](C)[C@H](CC[C@@H]3C[C@@H](O)CC(=O)O3)[C@H]21`: the AC50 is 40.3 µM (active) and 43.8 µM (active).
On the same count and under the same terms, with `CC(C)(O)c1coc(S(=O)(=O)NC(=O)Nc2c3c(cc4c2CCC4)CCC3)c1` the figure was 7.6 µM (active); with `Nc1ccc(Nc2ccccc2)cc1`, 3.09 µM (active); with `Cc1ccc(N)cc1O`, 1.18 µM (active).
On the same count and under the same terms, with `On1ccccc1=S` the figure was 17.5 µM (active); with `CC(C)=CCC/C(C)=C\CO`, 8.64 µM (active).
Regarding `CC(C)=CCCC(C)CCO` (configuration not stated), the call was inactive.
`NC(=O)NO`: the concentration at half-maximal activity (AC50) is 43.8 µM (active).
The same measure, in the same setting: next, `O=C(O)CCN(C1(C(=O)NO)CCCC1)S(=O)(=O)c1ccc(Oc2ccc(F)cc2)cc1`: 27.7 µM (active).
The same measure, in the same setting: next, `CCOc1cccc(-n2cc(C(=O)N3CCN(c4cc(C(=O)O)c5ccccc5c4)CC3)nc2-c2ccc(C)cc2)c1`: 43.8 µM (active).
On to `CCC(C)(C)C(=O)O[C@H]1C[C@@H](C)C=C2C=C[C@H](C)[C@H](CC[C@@H]3C[C@@H](O)CC(=O)O3)[C@H]21`, for which the half-maximal activity concentration (AC50) was 43.8 µM (active).
As for `C=CC(=C)CCC=C(C)C`, the call was inactive.
For `CCCCCCc1ccc(O)cc1O`, the half-maximal activity concentration (AC50) was 0.00854 µM (active).
On the same count and under the same terms, with `O=c1n(CC2CO2)c(=O)n(CC2CO2)c(=O)n1CC1CO1` (configuration not stated) the figure was 21.1 µM (active); with `Oc1ccc2c(c1)-c1ccccc1C2`, 10.6 µM (active); with `CC/C(=C\C(=N/O)C(N)=O)C(C)[N+](=O)[O-]` (configuration not stated), 26.3 µM (active).
The same measure, in the same setting: next, `CC(C)=CCCC(C)=CC=O`: 43.8 µM (active).
Same read-out and setting: next, `CCOC(=O)c1ccc(C2CCC(NC[C@H](O)COc3ccc(O)c(NS(C)(=O)=O)c3)CC2)cc1` (some centres not stated): 1.12 µM (active).
As for `CCCN(C1CCN(C(=O)C2CCNCC2)CC1)[C@@H]1CCc2ccc(OC)cc2C1`, the result was inactive.
In the case of `CN(C)c1ccc(Cc2ccc(N(C)C)cc2)cc1`, the AC50 is 12 µM (active).
In the case of `O=P(OC(CCl)CCl)(OC(CCl)CCl)OC(CCl)CCl`, the result was inactive.
On to `Cc1[nH]cnc1C[C@H]1CCc2c(C)c3ccccc3n2C1=O`, for which the half-maximal activity concentration (AC50) is 27.6 µM (active).
For the compound `CCn1nc(Cc2ccccc2)cc1C1CCN(C[C@H]2C[C@H](N(C)[C@@H](C(=O)O)C(C)C)C[C@@H]2c2cccc(F)c2)CC1`, the concentration at half-maximal activity (AC50) was 30.7 µM (active).
`O=C(O)c1cccc(N(Cc2cccnc2)c2ccc(OC(F)F)c(OC(F)F)c2)c1`: the AC50 is 31.2 µM (active).
